About 10 (0.01%) of roughly 89,000 compounds were called active. Roughly 10% stayed inconclusive and do not appear here. Cut-off read from the data, not from the text of the source: active = activity change below about -37% (passing the limit was not always enough); inconclusive = no clear call, values can overlap the other calls; tested in A549 cells. Not all results are given here.
Experiment: Vaccinia orthopox stage-specific inhibition, primary screen, cell-based, single point (AID 1053133)
Details: Vaccinia-infected cells, mCherry/Venus stage reporter fluorescence, stronger effect = lower value, concentration not given here; activity change (Venus): measured here: Venus reporter, other viral stage

Row | Compound | activity change (Venus) [%] | activity change (mCherry)
1 | O=C(C[C@H]1C=C[C@@H](NS(=O)(=O)c2ccc(F)cc2)[C@@H](CO)O1)NC1CCC1 | 1.04 | -4.64% (inactive)
2 | COc1ccc2c3c(n(C)c2c1)[C@@H](CO)NCC31CCN(CC2CC2)CC1 | -18.9 | -27.4% (inactive)
3 | O=C([C@@H]1[C@@H](CO)[C@@H]2Cn3c(ccc(C4=CCCC4)c3=O)[C@H]1N2C(=O)c1ccncc1)N1CCCCC1 | 16.9 | 10.1% (inactive)
4 | C[C@@H]1CCCCO[C@H](CN(C)S(=O)(=O)c2cccs2)[C@H](C)CN([C@@H](C)CO)C(=O)c2cc(NC(=O)Nc3ccc4c(c3)OCO4)ccc2O1 | 8.44 | 9.35% (inactive)
5 | COCC(=O)N1CC2(CN(C(=O)c3cccnc3)C2)c2c([nH]c3cc(OC)ccc23)[C@H]1CO | -0.352 | 2.73% (inactive)
6 | Cc1ccccc1S(=O)(=O)N[C@@H]1CC[C@H](CCn2cc(-c3ccc(F)cc3)nn2)O[C@@H]1CO | -24.8 | -28.1% (inactive)
7 | CO[C@@H]1CC[C@@H]2CCOc3c(C#N)cccc3C(=O)N(C)C[C@H](C)C(=O)N(C)C[C@H]1O2 | 8.81 | 14.4% (inactive)
8 | C[C@@H]1CN([C@@H](C)CO)C(=O)c2cc(NC(=O)Cc3ccccc3)ccc2O[C@@H](C)CCCCO[C@H]1CN(C)C(=O)Nc1cccc2ccccc12 | 18.5 | 21.9% (inactive)
9 | CN(C)CCCNC(=O)C[C@H]1CC[C@H]2[C@@H](COC[C@H](O)CN2CC2CCCCC2)O1 | 5.87 | 3.25% (inactive)
10 | C[C@@H]1CCCCO[C@@H](CN(C)Cc2ccc3c(c2)OCO3)[C@H](C)CN([C@@H](C)CO)C(=O)c2cc(NS(C)(=O)=O)ccc2O1 | 5.91 | -0.705% (inactive)
11 | COc1ccc2c3c(n(C)c2c1)[C@H](CO)N(CC1CCOCC1)CC31CCN(C(C)=O)CC1 | 11 | 17.4% (inactive)
12 | CN(C)CC(=O)Nc1ccc2c(c1)[C@@H]1C[C@H](CC(=O)NCc3ccc(Cl)cc3)O[C@@H](CO)[C@@H]1O2 | 5.77 | -4.73% (inactive)
13 | COc1ccc2c3c([nH]c2c1)[C@@H](CO)N(C(=O)c1ccc(F)cc1)CC31CCN(C(=O)Nc2ccc(F)cc2)CC1 | -2.47 | 1.1% (inactive)
14 | C[C@H](CO)N1C[C@H](C)[C@H](CN(C)Cc2cccc(F)c2)Oc2ncc(C#CCN(C)C)cc2C1=O | -6.38 | -10.3% (inactive)
15 | COc1ccc(S(=O)(=O)N[C@@H]2CC[C@@H](CC(=O)NCCc3ccccc3)O[C@@H]2CO)cc1 | -2.59 | 3.47% (inactive)
16 | O=C(NCC[C@@H]1CC[C@@H](NS(=O)(=O)c2ccc(Cl)cc2)[C@@H](CO)O1)c1ccccc1F | -4.89 | -8.02% (inactive)
17 | COc1ccc(S(=O)(=O)Nc2ccc3c(c2)C(=O)N([C@@H](C)CO)C[C@H](C)[C@@H](CN(C)C(=O)c2ccccc2)OCCCC[C@H](C)O3)cc1 | -18.1 | -21.6% (inactive)
18 | CC(C)NC(=O)N1Cc2cc(C(=O)NCC(F)(F)F)nc(-c3cccc(-c4cc5ccccc5o4)c3)c2[C@@H]1CCO | -13.3 | -16.3% (inactive)
19 | C[C@@H]1CN([C@@H](C)CO)C(=O)Cc2cc(NS(=O)(=O)c3cccs3)ccc2O[C@H]1CN(C)S(=O)(=O)c1ccc(F)cc1 | 4.55 | -5.12% (inactive)

Row | Compound | activity change (Venus) [%] | activity change (mCherry)
20 | CO[C@@H]1CN(C)C(=O)c2cc(NC(=O)C3CC3)ccc2OC[C@H](C)N(C(=O)CN(C)C)C[C@H]1C | -3.17 | -2.47% (inactive)
21 | O=C(C[C@@H]1CC[C@H](NC(=O)Nc2ccc3c(c2)OCO3)[C@H](CO)O1)NCc1ccccc1 | 14.1 | 19.4% (inactive)
22 | C=CCOC(=O)C1=C[C@@H](c2ccccc2)C[C@@H](OCc2ccc(CO)cc2)O1 | -3.63 | 2.64% (inactive)
23 | O=C(C1CCCC1)N1CC(=O)N2[C@@H](CO)[C@@H](c3ccc(-c4cccnc4)cc3)[C@@H]2C1 | -4.04 | -5.69% (inactive)
24 | Cc1ccccc1-c1cnc2c(c1)C(=O)N([C@H](C)CO)C[C@@H](C)[C@H](CN(C)C(=O)c1cccnc1)O2 | -1.16 | -1.67% (inactive)
25 | CN(C)C(=O)c1ccc(-c2ccc(C3[C@H]4CNC[C@@H]3N4C(=O)Nc3cc(F)ccc3F)cc2)cc1 (some centres undefined) | 3.11 | 14.7% (inactive)
26 | O=C(C1CCCCC1)N1CC2(C1)[C@H](c1ccccc1)[C@@H](CO)N2CCC(F)(F)F | -3.18 | -9.06% (inactive)
27 | CC(=O)Nc1ccc2c(c1)C(=O)N(C)[C@H]1CC[C@@H](CC(=O)NCC3CC3)O[C@H]1CO2 | 11.1 | 7.92% (inactive)
28 | CCC(=O)N(C)C[C@@H]1Oc2ncc(/C=C/c3ccccc3)cc2C(=O)N([C@@H](C)CO)C[C@H]1C | 1.22 | 12.1% (inactive)
29 | O=C(O)C[C@H]1C=C[C@@H](NC(=O)Nc2cc(F)ccc2F)[C@@H](CO)O1 | 9.94 | 8.15% (inactive)
30 | COCC(=O)N(C)C[C@H]1Oc2cc(C#C[C@@H](C)O)ccc2S(=O)(=O)N([C@@H](C)CO)C[C@@H]1C | -7.76 | 2.13% (inactive)
31 | CCC(=O)N(C)C[C@@H]1Oc2cc(-c3ccc(C#N)cc3)ccc2S(=O)(=O)N([C@@H](C)CO)C[C@@H]1C | 0.0371 | -1.36% (inactive)
32 | COc1ccc2c3c(n(C)c2c1)[C@@H](CO)N(S(C)(=O)=O)CC31CCN(C(=O)C2CCC2)CC1 | -12.1 | -2.22% (inactive)
33 | CC(C)C#Cc1cnc2c(c1)C(=O)N([C@H](C)CO)C[C@H](C)[C@@H](CN(C)C(=O)Nc1cc(F)ccc1F)O2 | -6.46 | -3.74% (inactive)
34 | COc1ccccc1NC(=O)N1C[C@@H](O)COC[C@H]2O[C@@H](CC(=O)NCc3ccccc3)CC[C@@H]21 | -3.27 | -5.93% (inactive)
35 | Cc1cccc(-c2ccc([C@@H]3[C@H]4CN(C(=O)c5ccccc5)CC(=O)N4[C@H]3CO)cc2)c1 | -26.3 | -24.1% (inactive)
36 | CCCN1C[C@H](C)[C@@H](OC)CN(C)C(=O)c2ccc(NC(=O)C3CCOCC3)cc2OC[C@@H]1C | 5.44 | 13.4% (inactive)
37 | C[C@H]1CN([C@@H](C)CO)C(=O)CCCn2nncc2CO[C@@H]1CN(C)C(=O)Nc1ccc(N2CCN(C)CC2)cc1 | 3.05 | 3.06% (inactive)
38 | N#Cc1cccc(-c2ccc([C@H]3[C@@H](CO)N[C@@H]3CNC(=O)C3CCC3)cc2)c1 | -1.58 | -4.87% (inactive)

Row | Compound | activity change (Venus) [%] | activity change (mCherry)
39 | COc1ccc2c3c(n(C)c2c1)[C@H](CO)N(CC1CCCCC1)CC31CCN(Cc2nccs2)CC1 | -17.6 | -20.4% (inactive)
40 | C/C=C/c1ccccc1[C@H]1[C@@H](C#N)N(C(=O)Cc2ccccn2)[C@@H]1CO | -12.5 | -21.2% (inactive)
41 | CCNC(=O)[C@H]1[C@H](CO)[C@H]2Cn3c(cccc3=O)[C@@H]1N2Cc1cc(F)ccc1F | 15.1 | 12.8% (inactive)
42 | O=C(C[C@@H]1CC[C@@H]2[C@H](COC[C@H](O)CN2C(=O)c2ccc3c(c2)OCO3)O1)NC1CCCC1 | 4.69 | 7.59% (inactive)
43 | C[C@@H]1CCCCO[C@H](CN(C)S(=O)(=O)c2ccc(Cl)cc2)[C@H](C)CN([C@@H](C)CO)C(=O)c2cc(NS(=O)(=O)c3cn(C)cn3)ccc2O1 | 3.71 | 0.869% (inactive)
44 | CNC(=O)C[C@@H]1CC[C@@H]2[C@H](COC[C@H](O)CN2Cc2ccc(C(F)(F)F)cc2)O1 | 3.54 | 4.2% (inactive)
45 | Cc1noc(C)c1S(=O)(=O)N(C)C[C@@H]1OCCCC[C@@H](C)Oc2ccc(NC(=O)Nc3ccccc3)cc2C(=O)N([C@H](C)CO)C[C@@H]1C | 5.28 | 12.8% (inactive)
46 | CC=Cc1ccc2n(c1=O)C[C@@H]1[C@@H](CO)[C@H](C(=O)NCc3cccc(OC)c3)N[C@H]21 (mixture of isomers) | 12.7 | 3.42% (inactive)
47 | C/C=C/c1cnc2c(c1)C(=O)N([C@H](C)CO)C[C@H](C)[C@@H](CN(C)S(=O)(=O)c1ccccc1F)O2 | -1.53 | -5.68% (inactive)
48 | COCC(=O)Nc1ccc2c(c1)C(=O)N(C)C[C@H](OC)[C@@H](C)CN(CCc1ccccc1)[C@@H](C)CO2 | -0.0268 | -4.99% (inactive)
49 | O=C(C[C@@H]1C[C@@H]2c3cc(NC(=O)Nc4ccccc4F)ccc3O[C@@H]2[C@H](CO)O1)NCCc1ccccc1 | 7.27 | 9.1% (inactive)
50 | CCCC(=O)N1CC2(C1)CN(C(=O)Nc1cccc(F)c1)[C@@H](CO)c1c2c2ccc(OC)cc2n1C | -2.53 | 2.16% (inactive)
51 | COCC(=O)Nc1ccc2c(c1)C(=O)N(C)[C@@H]1CC[C@H](CC(=O)NCC3CC3)O[C@@H]1CO2 | 8.99 | 16% (inactive)
52 | COc1ccc2c3c([nH]c2c1)[C@@H](CO)N(C(=O)Cc1ccccc1)CC31CCN(C)CC1 | -13.2 | -7.54% (inactive)
53 | C[C@H](CO)N1C[C@H](C)[C@H](CN(C)C(=O)C2CCOCC2)Oc2ncc(-c3ccccc3F)cc2C1=O | 6.04 | 8.11% (inactive)
54 | CO[C@H]1CN(C)C(=O)c2cc(NC(=O)C3CCC3)ccc2OC[C@H](C)N(CC2CCCCC2)C[C@@H]1C | 3.14 | -9.01% (inactive)
55 | COc1ccc2c3c(n(C)c2c1)[C@H](CO)N(C)CC31CCN(C(=O)Nc2cccc(F)c2)CC1 | -8.96 | -16.1% (inactive)
56 | CC(C)NC(=O)N1CC(=O)N2[C@@H](CO)[C@H](c3ccc(C#CCN(C)C)cc3)[C@@H]2C1 | 7.94 | 9.18% (inactive)
57 | O=C(C[C@H]1C[C@H]2c3cc(NC(=O)Nc4ccc(C(F)(F)F)cc4)ccc3O[C@H]2[C@@H](CO)O1)NCCc1ccccc1 | 9.77 | 6.8% (inactive)
